PubChem BioAssay AID1159580 (chemical genetic matrix, 2015)
Hit rate of the full screen: of about 5,500 compounds, about 2,000 (36%) were called active. Another 18% or so got no clear call; they are omitted. Cut-off read from the data, not from the text of the source: active = normalized growth mostly below about 0.91 (no sharp cut-off); inconclusive = no clear call, values can overlap the other calls; inactive = mostly above about 0.92. Some of the results follow.

Test: chemical genetic growth profiling, strain panel (AID 1159580);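 note: tested at 20 µM; growth read once vehicle control cultures reached saturation at 30 °C; 1 = growth at the plate median or of vehicle wells; lower values mean less growth of the strain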
Conditions: growth OD

Measured: normalized growth

CCCCCCCCCc1ccc(O)cc1
inactive: S. cerevisiae deletion strains, locus YKL068W, active compounds read low 0.964 | S. cerevisiae deletion strains, locus YOL012C, strain htz1 0.624 | S. cerevisiae deletion strains, locus YPR141C, strain kar3, active compounds read low 0.992
active: S. cerevisiae deletion strains, locus YJR075W, strain HOC1, active compounds read low 0.256 | S. cerevisiae deletion strains, locus YKL009W, strain mrt4, active compounds read low 0.616 | S. cerevisiae deletion strains, locus YKL085W, strain MDH1 (second series), active compounds read low 0.311 | S. cerevisiae deletion strains, locus YKL085W, strain MDH1, active compounds read low 0.311 | S. cerevisiae deletion strains, locus YKL160W, strain elf1, active compounds read low 0.0913 | S. cerevisiae deletion strains, locus YKL190W, strain CNB1, active compounds read low 0.139 | S. cerevisiae deletion strains, locus YKR001C, strain vps1, active compounds read low 0.352 | S. cerevisiae deletion strains, locus YKR026C, strain gcn3, active compounds read low 0.0658 | S. cerevisiae deletion strains, locus YKR091W, strain srl3, active compounds read low 0.0785 | S. cerevisiae deletion strains, locus YLL001W, strain dnm1, active compounds read low 0.0778 | S. cerevisiae deletion strains, locus YLL026W, active compounds read low 0.0571 | S. cerevisiae deletion strains, locus YLL041C, strain sdh2, active compounds read low 0.0651 | S. cerevisiae deletion strains, locus YLR027C, strain aat2, active compounds read low 0.0531 | S. cerevisiae deletion strains, locus YLR039C, strain RIC1, active compounds read low 0.106 | S. cerevisiae deletion strains, locus YLR058C, strain SHM2, active compounds read low 0.136 | S. cerevisiae deletion strains, locus YLR102C, strain apc9, active compounds read low 0.901 | S. cerevisiae deletion strains, locus YLR113W, strain HOG1, active compounds read low 0.117 | S. cerevisiae deletion strains, locus YLR221C, strain rsa3, active compounds read low 0.0526 | S. cerevisiae deletion strains, locus YLR258W, strain gsy2, active compounds read low 0.062 | S. cerevisiae deletion strains, locus YLR262C, strain YPT6 (second series), active compounds read low 0.0891 | S. cerevisiae deletion strains, locus YLR262C, strain YPT6, active compounds read low 0.139 | S. cerevisiae deletion strains, locus YLR268W, strain sec22, active compounds read low 0.74 | S. cerevisiae deletion strains, locus YLR320W, strain mms22, active compounds read low 0.071 | S. cerevisiae deletion strains, locus YLR330W, strain CHS5, active compounds read low 0.321 | S. cerevisiae deletion strains, locus YLR342W, strain FKS1 (second series), active compounds read low 0.102 | S. cerevisiae deletion strains, locus YLR342W, strain FKS1, active compounds read low 0.0664 | S. cerevisiae deletion strains, locus YLR357W, strain rsc2, active compounds read low 0.148 | S. cerevisiae deletion strains, locus YLR370C, strain arc18, active compounds read low 0.0667 | S. cerevisiae deletion strains, locus YLR371W, strain rom2, active compounds read low 0.622 | S. cerevisiae deletion strains, locus YLR384C, strain iki3, active compounds read low 0.0786 | S. cerevisiae deletion strains, locus YLR418C, strain cdc73, active compounds read low 0.323 | S. cerevisiae deletion strains, locus YML016C, strain PPZ1, active compounds read low 0.191 | S. cerevisiae deletion strains, locus YML032C, strain rad52, active compounds read low 0.497 | S. cerevisiae deletion strains, locus YML120C, strain ndi1, active compounds read low 0.0538 | S. cerevisiae deletion strains, locus YML124C, strain tub3, active compounds read low 0.908 | S. cerevisiae deletion strains, locus YMR058W, strain fet3, active compounds read low 0.0622 | S. cerevisiae deletion strains, locus YMR078C, strain ctf18, active compounds read low 0.611 | S. cerevisiae deletion strains, locus YMR125W, strain sto1, active compounds read low 0.0742 | S. cerevisiae deletion strains, locus YMR129W, active compounds read low 0.0704 | S. cerevisiae deletion strains, locus YMR205C, strain PFK2, active compounds read low 0.0794 | S. cerevisiae deletion strains, locus YMR223W, strain ubp8, active compounds read low 0.558 | S. cerevisiae deletion strains, locus YMR231W, strain pep5, active compounds read low 0.0903 | S. cerevisiae deletion strains, locus YMR263W, strain SAP30, active compounds read low 0.099 | S. cerevisiae deletion strains, locus YMR307W, strain GAS1, active compounds read low 0.121 | S. cerevisiae deletion strains, locus YNL067W, strain RPL9B, active compounds read low 0.254 | S. cerevisiae deletion strains, locus YNL071W, strain lat1, active compounds read low 0.0615 | S. cerevisiae deletion strains, locus YNL128W, strain TEP1, active compounds read low 0.119 | S. cerevisiae deletion strains, locus YNL153C, strain GIM3, active compounds read low 0.117 | S. cerevisiae deletion strains, locus YNL183C, strain NPR1, active compounds read low 0.00185 | S. cerevisiae deletion strains, locus YNL209W, strain ssb2, active compounds read low 0.0648 | S. cerevisiae deletion strains, locus YNL233W, strain BNI4, active compounds read low 0.0815 | S. cerevisiae deletion strains, locus YNL248C, strain rpa49, active compounds read low 0.076 | S. cerevisiae deletion strains, locus YNL250W, strain rad50, active compounds read low 0.734 | S. cerevisiae deletion strains, locus YNL271C, strain bni1, active compounds read low 0.749 | S. cerevisiae deletion strains, locus YNL298W, strain CLA4, active compounds read low 0.437 | S. cerevisiae deletion strains, locus YNL307C, strain MCK1, active compounds read low 0.292 | S. cerevisiae deletion strains, locus YNL322C, strain KRE1 (second series), active compounds read low 0.11 | S. cerevisiae deletion strains, locus YNL322C, strain KRE1, active compounds read low 0.167 | S. cerevisiae deletion strains, locus YNR049C, strain mso1, active compounds read low 0.0733 | S. cerevisiae deletion strains, locus YNR052C, strain pop2, active compounds read low 0.538 | S. cerevisiae deletion strains, locus YOL006C, strain TOP1, active compounds read low 0.217 | S. cerevisiae deletion strains, locus YOL147C, strain pex11, active compounds read low 0.444 | S. cerevisiae deletion strains, locus YOR001W, strain rrp6, active compounds read low 0.0626 | S. cerevisiae deletion strains, locus YOR061W, strain CKA2, active compounds read low 0.102 | S. cerevisiae deletion strains, locus YOR069W, strain VPS5, active compounds read low 0.217 | S. cerevisiae deletion strains, locus YOR070C, strain gyp1, active compounds read low 0.063 | S. cerevisiae deletion strains, locus YOR080W, strain dia2, active compounds read low 0.0669 | S. cerevisiae deletion strains, locus YOR083W, strain WHI5, active compounds read low 0.0608 | S. cerevisiae deletion strains, locus YOR106W, strain vam3, active compounds read low 0.0604 | S. cerevisiae deletion strains, locus YOR136W, strain idh2, active compounds read low 0.758 | S. cerevisiae deletion strains, locus YOR144C, strain elg1, active compounds read low 0.553 | S. cerevisiae deletion strains, locus YOR184W, strain ser1, active compounds read low 0.506 | S. cerevisiae deletion strains, locus YOR231W, strain MKK1, active compounds read low 0.101 | S. cerevisiae deletion strains, locus YOR265W, strain rbl2, active compounds read low 0.0564 | S. cerevisiae deletion strains, locus YOR270C, strain vph1, active compounds read low 0.102 | S. cerevisiae deletion strains, locus YOR290C, strain snf2, active compounds read low 0.0652 | S. cerevisiae deletion strains, locus YOR316C, strain cot1, active compounds read low 0.799 | S. cerevisiae deletion strains, locus YPL051W, strain arl3, active compounds read low 0.0626 | S. cerevisiae deletion strains, locus YPL055C, strain LGE1, active compounds read low 0.1 | S. cerevisiae deletion strains, locus YPL078C, strain atp4, active compounds read low 0.0621 | S. cerevisiae deletion strains, locus YPL106C, strain sse1, active compounds read low 0.0816 | S. cerevisiae deletion strains, locus YPL240C, strain hsp82, active compounds read low 0.0552 | S. cerevisiae deletion strains, locus YPL241C, strain CIN2, active compounds read low 0.219 | S. cerevisiae deletion strains, locus YPL256C, strain CLN2, active compounds read low 0.109 | S. cerevisiae deletion strains, locus YPR119W, strain clb2, active compounds read low 0.67 | S. cerevisiae deletion strains, locus YPR163C, strain tif3, active compounds read low 0.86 | S. cerevisiae deletion strains, locus YPR167C, strain met16, active compounds read low 0.655 | S. cerevisiae deletion strains, strain wtn01, active compounds read low 0.813 | S. cerevisiae strains, strain wild type, active compounds read low 0.112
